In the supplement of paper PMC6555819:

Key:
Experiment in all cases: PBM binding z-score (relative to random genomic background probes); higher = stronger binding; sequences stand for … in GC…GCGATTGACAGCGTAGAATGAAGG
[1] = system: FXR:RXRa (NR concentration 270 nM, RXRa partner concentration 90 nM)
Outline: (§1)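 On custom Agilent 4×180K arrays, double-stranded probes with 34-nt variable regions carried direct-repeat seeds, single-nucleotide variants, half-site ablations or random human genomic background. Ligand-free nuclear receptor dimers were applied for 1 h, and binding was read with antibodies against each partner (one per run). Binding z-scores come from regression-normalized fluorescence, with the random background probes as reference.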

[2] = system: LXRa:RXRa (NR concentration 270 nM, RXRa partner concentration 90 nM)
Outline: as §1

[3] = system: LXRa homodimer (NR concentration 270 nM)
Outline: as §1

[4] = system: LXRb:RXRa (NR concentration 270 nM, RXRa partner concentration 90 nM)
Outline: as §1

[5] = system: LXRb homodimer (NR concentration 270 nM)
Outline: as §1

[6] = system: PPARa:RXRa (NR concentration 270 nM, RXRa partner concentration 90 nM)
Outline: as §1

[7] = system: PPARg:RXRa (NR concentration 180 nM, RXRa partner concentration 90 nM)
Outline: as §1

[8] = system: PPARg:RXRa 270nM:90nM, anti-RXR (NR concentration 270 nM, RXRa partner concentration 90 nM)
Outline: as §1

[9] = system: PPARg:RXRa 30nM:10nM, anti-RXR (NR concentration 30 nM, RXRa partner concentration 10 nM)
Outline: as §1

[10] = system: PPARg:RXRa 90nM:30nM, anti-RXR (NR concentration 90 nM, RXRa partner concentration 30 nM)
Outline: as §1

[11] = system: PPARg:RXRa DBDmut IVT, anti-RXR (DBD mutation: RXRa K156A/R161A, NR concentration 270 nM, RXRa partner concentration 90 nM)
Outline: as §1

[12] = system: PPARg:RXRa IVT, anti-PPARg (NR concentration 270 nM, RXRa partner concentration 90 nM)
Outline: as §1

[13] = system: PPARg DBDmut:RXRa IVT, anti-PPARg (DBD mutation: PPARg1 K132A/R137A, NR concentration 270 nM, RXRa partner concentration 90 nM)
Outline: as §1

[14] = system: PPARg DBDmut IVT, anti-PPARg (DBD mutation: PPARg1 K132A/R137A, NR concentration 270 nM)
Outline: as §1

[15] = system: PPARg homodimer (NR concentration 180 nM)
Outline: as §1

[16] = system: PXR:RXRa (NR concentration 270 nM, RXRa partner concentration 90 nM)
Outline: as §1

[17] = system: PXR homodimer (NR concentration 270 nM)
Outline: as §1

[18] = system: RARa:RXR (NR concentration 270 nM, RXRa partner concentration 90 nM)
Outline: as §1

[19] = system: RARa homodimer (NR concentration 270 nM)
Outline: as §1

[20] = system: RARb:RXRa (NR concentration 270 nM, RXRa partner concentration 90 nM)
Outline: as §1

Sequence	PBM binding z-score [1]	PBM binding z-score [2]	PBM binding z-score [3]	PBM binding z-score [4]	PBM binding z-score [5]	PBM binding z-score [6]	PBM binding z-score [7]	PBM binding z-score [8]	PBM binding z-score [9]	PBM binding z-score [10]	PBM binding z-score [11]	PBM binding z-score [12]	PBM binding z-score [13]	PBM binding z-score [14]	PBM binding z-score [15]	PBM binding z-score [16]	PBM binding z-score [17]	PBM binding z-score [18]	PBM binding z-score [19]	PBM binding z-score [20]
CCTACTGGGCCACGACAGGTCATTGATTCAGTGA	0.777	2.99	1.75	1.48	-0.349	2.68	2.81	2.84	0.448	1.68	5.23	5.51	1.69	-0.106	0.946	1.97	0.00199	2.15	-0.183	2.01
CCTCGGAGGACAGAAGGTCAGAACTGTCCGCTTT	0.99	1.35	0.337	1.03	-0.707	1.54	-0.0634	0.635	-0.743	0.0441	0.127	-0.242	-0.806	-1.38	0.826	1.1	0.0205	1.7	0.442	2.85
AGTGAAAGTTCATCTAGGTAACGTAAGATATGCT	5.95	5.92	5.06	3.56	1.86	4.52	5.39	5.5	2.65	4.84	0.529	3.41	1.8	1.64	2.58	4.68	6.78	3.24	1.4	4.63
CCTATTAGTTAACCATAAGGGCAACCGAAGCTCG	0.323	0.341	0.429	0.249	0.486	0.386	0.374	0.215	0.166	0.0193	0.296	0.65	0.701	0.763	1.71	0.409	0.723	0.812	1.42	1.41
ACTAGCAGGCCAAGGGTCACTCTAGATTAGTCCG	1.88	3.2	0.239	2.54	-0.423	4.44	7.53	7.29	6.21	7.97	0.951	3.59	-0.404	-0.203	2.32	2.94	-0.367	4.14	-0.113	3.1
ATCTCTAGGTAAAGTACAGTGAAAGATCGATAGA	0.412	0.617	0.207	0.131	0.745	0.0903	0.761	0.842	0.832	0.623	2.11	2.03	1.17	1.25	1.14	0.119	0.479	0.369	1.59	0.586
ATCTCTAGGTAAAAGTTCAGTGAGTCCCGAGGAT	0.932	1.64	1.36	1.11	0.656	4.26	7.9	7.98	7.48	9.16	2.37	3.88	1.34	1.28	1.47	2.06	2.57	1.47	0.867	2.21
CAAACTAGGTCACCGGAAGTTCAAAGTCCGCATG	5.16	5.88	4.93	4.26	1.06	5.9	9.18	7.54	5.95	7.54	8.47	9.21	5.32	4.81	7.04	6.19	6.26	5.86	1.72	4.85
